Source: PubChem
A selection: hits, their analogues and other compounds. The true share with any hit is near 3.5%.
Platelet DG rel: platelet dense granule release activity. human platelet-rich plasma, SFLLRN dense granule ATP release, luminescence. inhibition, %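 (compounds screened at 7.5 µM in platelet-rich plasma)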. 300,000 compounds, 0.22% hits;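 active means mean replicate score, as percent of positive control, at or above 50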
TROY NFkB inh: TROY signaling inhibition; Q293 LMP1-TROYcd NF-kB luciferase reporter, 4 h; AID 1347056; inhibition, % at 10 µM; 360,000 compounds, 0.98% hits;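 active means compounds whose plate-normalised and pattern-corrected inhibition of the luciferase reporter signal at the single screening dose is 50% or more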
HSP90 refold inh: blocks HSP90-mediated luciferase refolding in reticulocyte lysate | inhibition, % at 5.6 µM | Rabbit reticulocyte lysate, luciferase refolding luminescence, 3 h | 290,000 compounds, 0.91% hits;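 active means inhibition above the screen-wide mean plus 3 SD, computed separately per campaign, cut at about 16% in these data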;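 further: 0% = DMSO wells and 100% = 60 µM geldanamycin wells; inhibitors lower the luminescence because luciferase stays unfolded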
TRAIL sens C8: caspase-8 TRAIL sensitization; NB7+C8 cells + TRAIL, ATPlite viability luminescence; inhibition (viability loss, TRAIL sensitization), % at 10 µM; 360,000 compounds, 1% hits;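 active means compounds causing at least 50% loss of cell viability in the single-dose screen, relative to plate controls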
TWEAK Fn14 block: inhibitors of TWEAK-Fn14 interaction signaling. inhibition, % at 10 µM. TWEAK-stimulated Fn14 reporter cells, luciferase luminescence, 8 h. 360,000 compounds, 2% hits; in the data active means inhibition above about 50%
PPC-1+TRAIL kill: kills PPC-1 cancer cells in the presence of TRAIL | PPC-1 cells + TRAIL, ATPLite viability luminescence | AID 1443 | 220,000 compounds, 0.41% hits | cell killing (% activity), % at 4 µM or 5 µM;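 active means cell killing above 50% in the first pass at 4 µM, then a duplicate retest at 5 µM averaging 50% or more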;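 further: plate controls were cells with TRAIL plus DMSO for no effect and medium-only wells lacking cells for full effect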
* hit, by the source's call; . = no result given.

SMILES	Platelet DG rel	TROY NFkB inh	HSP90 refold inh	TRAIL sens C8	TWEAK Fn14 block	PPC-1+TRAIL kill
CC12CC[C@H]3[C@@H](CCC4(O)C[C@H](O)CCC34/C=N/NC(=O)c3ccccc3Cl)C1(O)CCC2C1=CC(=O)OC1 (stereo not given in full)	-2	1	3	8	-29	3
ClCCN(CCCl)c1ccc(-n2cnc3c(Cl)ncnc32)cc1	.	36	.	86*	75*	.
COC(=O)C1=C(c2ccc(-c3ccccc3)c(F)c2)C[C@@H]2CC[C@H]1N2C(=O)NCc1ccco1	.	25	.	16	10	.
Nc1c(C(=O)NCCN2CCOCC2)c2nc3ccccc3nc2n1Cc1ccccc1	-7	8	2	14	22	4
O=[N+]([O-])c1ccc(NCc2ccc(Cl)cc2)c2ccncc12	18	43	9	13	51*	.
O=C1NC2C(=CC(O)C(O)C2O)c2cc3c(c(O)c21)OCO3 (stereo not given)	.	84*	.	77*	95*	.
C[C@]12CC[C@H]3[C@@H](CC[C@]4(O)C[C@@H](O)CC[C@]34C=O)[C@@]1(O)CC[C@@H]2C1=CC(=O)OC1	.	40	.	61*	75*	.
Cc1nc2ccc(Br)cc2c(=O)n1-c1ccc([N+](=O)[O-])c(C(F)(F)F)c1	-1	56*	.	-3	36	.
CC(C)OCC(O)CN1CC2C[C@@H](C1)Cn1c2cccc1=O (stereo not given in full)	-2	3	-2	-21	-2	.
CC12CCC3C(CCC4(O)CC(O)CCC34C=NO)C1(O)CCC2C1=COC(=O)C1 (stereo not given)	.	35	.	69*	76*	.
CCCN1CCC2(CC1)NC(CO)(CO)CO2	-43	.	2	-6	82*	19
CCOC(=O)c1c(N)n(CCN2CCCCC2)c2nc3ccccc3nc12	0	3	-1	-25	-11	9
COc1ccc(-c2cc(=NCCCCCC(=O)O)c3cc(C)ccc3o2)cc1	-2	-59	-2	-15	-36	-24
O=C1NC2C(=CC(O)C(O)C2O)c2cc3c(cc21)OCO3 (stereo not given)	.	79*	.	31	100*	.
CC1CC(C)CN(C(=O)COC(=O)c2cn(C)c3ccccc23)C1 (stereo not given)	.	-8	.	-2	17	.
CNC(=O)O/N=C(\C)Cc1nnn(-c2cc(C)on2)n1	0	73*	1	10	21	7
COc1cc(C2c3cc4c(cc3CC3COC(=O)C32)OCO4)cc(OC)c1O (stereo not given)	.	14	.	-12	-17	.
C[C@H]1O[C@@H](OC2CC[C@]3(C=O)[C@H]4CC[C@]5(C)[C@@H](C6=CC(=O)OC6)CC[C@]5(O)[C@@H]4CC[C@]3(O)C2)CC2OC(C)(C)OC21 (stereo not given in full)	2	42	1	48*	81*	.
COC(=O)C1=C(c2ccc(Cl)c(C(F)(F)F)c2)C[C@@H]2CC[C@H]1N2C(=O)NCC1CC1	.	5	.	7	-13	.
CNC(=O)Oc1ccc(-c2cn3cc(Cl)ccc3n2)cc1	8	-13	11	84*	6	55*
Cc1nc2ccccc2c(=O)n1-c1cc([N+](=O)[O-])cc([N+](=O)[O-])c1	-2	5	0	8	-21	.
COc1cc(/C=C/c2nc3ccccc3c(=O)n2-c2ccccc2O)ccc1O	8	18	-5	-7	56*	.
COC(=O)c1c(C)n(Cc2ccc3c(c2)OCO3)c2ccc(O)cc12	-2	12	-2	-1	53*	-4
C/C=C/CC#N	.	-4	.	-3	-14	.
N#Cc1ccccc1OCC(=O)N1CCN(CC(=O)Nc2ccc(F)cc2)CC1	.	12	.	-10	0	.
SMILES	Platelet DG rel	TROY NFkB inh	HSP90 refold inh	TRAIL sens C8	TWEAK Fn14 block	PPC-1+TRAIL kill
CC(=O)O/C(=C1\CC2C3CC=C4CC(OC(C)=O)CCC4(C)C3CCC2(C)C1=O)C(F)(F)F (stereo not given)	.	19	.	-4	15	.
Nc1ccccc1C(=O)OCCOc1ccccc1	.	10	1	-6	67*	21
CCCCn1c(N)c(C(=O)NCCN2CCOCC2)c2nc3ccccc3nc21	-17	64*	3	-5	3	5
O=C1NC2C(O)C(O)C(O)C(O)C2c2cc3c(c(O)c21)OCO3 (stereo not given)	.	81*	.	45	99*	.
OC1/C(=C/c2ccccc2F)N2CCC1CC2 (stereo not given)	-6	-38	2	-2	-3	12
C[C@]12CCC3C(CCC4=CC(O)CC[C@@]43/C=N/O)C1(O)CCC2C1=CC(=O)OC1 (stereo not given in full)	3	41	-2	52*	84*	.
COc1ccc(-c2cc(=Nc3cccc(C(=O)O)c3)c3cc(C)ccc3o2)cc1	-5	21	6	1	58*	43
O=C1CC(c2ccccc2)CN1 (stereo not given)	-5	-18	-3	-2	3	-6
COc1ccccc1-n1c(O)c(/C=N/N2CCCCC2)c(=O)n(-c2ccccc2OC)c1=S	-3	3	0	-3	-8	9
CCCCn1c(NC(=O)c2ccc(Br)o2)c(C(=O)OCC)c2nc3ccccc3nc21	-2	59*	3	0	71*	23
CCOC(=O)c1c(C)n(Cc2ccc3c(c2)OCO3)c2ccc(O)cc12	-5	-1	1	-22	13	8
CC(C)(C)C(=O)O[C@H]1CC[C@@]2(C)C(=CC(=O)C3C2CC[C@]2(C)C(=O)CCC32)C1 (stereo not given in full)	.	14	.	21	-10	.
CN1C(=O)C(C)(C2=CCCCC2)C(=O)NC1=S (stereo not given)	.	2	.	0	17	.
C=CC[C@@H](CC/C=C/C=C/CC/C=C\[C@@H]1CSC([C@@H]2C[C@@H]2C)=N1)OC	.	19	.	19	11	.
CC12CCC3C(CCC4(O)CC(O)CCC34C=O)C1(O)CCC2C1=CC(=O)OC1 (stereo not given)	.	46	.	69*	71*	.
COc1ccc(-n2c(=S)[nH]c3ccc(C)cc3c2=O)cc1	.	-4	.	-12	-27	.
CCCCN=C[C@]12CCC(O)CC1(O)CCC1[C@@H]2CC[C@]2(C)[C@H](C3C=CC(=O)O3)CCC12O (stereo not given in full)	-3	35	1	42	76*	.
Cc1cc(Br)cn2c(CC(=O)N3CCCCC3)c(-c3ccc(F)cc3)nc12	.	5	.	-3	-8	.
Cc1ccc(N2C(=O)NC(=O)C3(Cc4ccccc4N4CCN(c5ccccc5)CC43)C2=O)cc1 (stereo not given)	-6	40	7	-7	-1	-11
O=C1NCN(c2ccccc2)C12CCN(C(c1cc3ccccc3o1)c1nnnn1-c1ccc3c(c1)OCCO3)CC2 (stereo not given)	.	26	.	-11	46	.
